Among all 48,000 compounds or so, about 13,000 (27%) showed an effect of 50% or more. The list shows a part of the results.
The compounds below were run on Wolbachia pipientis (assay: Anti-Wolbachia Cell-Based Screen). Details: 5 µM.
Format: functional
Design: scale not given: in the data most compounds retested in dose-response had high values
In the case of N#Cc1ccc(N2CCN(C(=O)c3cc(C4CC4)[nH]n3)CC2)c(F)c1, the “Percent Effect” value is reported as -1.136%. COc1ccccc1-n1cc(C(=O)NCCCn2ccnn2)cn1 was tested, and the “Percent Effect” value was 105.8%. With O=C(NC1CCCCC1)c1cc(Br)cnc1N1CCCCC1 the “Percent Effect” value was 116.3%. In the case of CCn1nc2c(cc1=O)CN(Cc1nnc(C3CC3)o1)CC2, the “Percent Effect” value is reported as 14.78%. With CN(CCC(O)c1ccccc1)c1cc(N2CCOCC2)ncn1 (centres undefined) the “Percent Effect” value was 3.711%. With CN(C)c1ccc(C(=O)N2CCCc3cc(OC(F)(F)F)ccc32)cn1 the “Percent Effect” value was 0.3128%. In the case of O=C(CNC(=O)c1cnc2ccccc2c1O)NCCn1ccnc1, the “Percent Effect” value is reported as -3.022%. In the case of CSCCNC(=O)c1coc(COc2ccc(F)cc2)n1, the “Percent Effect” value is reported as -7.576%. With CC(C)Oc1ccc(CN2CCCC(N3CCCC3)C2)cc1CO (centres undefined) the “Percent Effect” value was -11.2%. CCCc1cc(C(=O)N(Cc2cccnc2)Cc2cccnc2)[nH]n1 was tested, and the “Percent Effect” value was -21.08%. For O=C(O)c1ccc(CCNC(=O)C2(c3ccccc3)CC2)cc1, the “Percent Effect” value was 2.318%. In the case of Cc1occc1C(=O)N1CCCn2cnc(CN3CCCC3=O)c2C1, the “Percent Effect” value is reported as 99.06%. For Cn1nc(C(=O)N2CCSCC2)cc1NC(=O)c1ccccc1, the “Percent Effect” value was 96.7%. CCC(=O)Nc1cccc(OCC(=O)N(C)Cc2cc(COC)[nH]n2)c1 was tested, and the “Percent Effect” value was -13.78%. For O=C(NCC1CC1)C1=NOC2(CCN(Cc3ccsc3)C2)C1 (centres undefined), the “Percent Effect” value was -10.07%. With Cc1cnn(CC2CCCCN2CC(=O)N(C)Cc2ccc(C)o2)c1 (centres undefined) the “Percent Effect” value was -2.749%. For NC(=O)c1ccc(C(=O)N2CCCCC2Cn2cccn2)s1 (centres undefined), the “Percent Effect” value was 92.92%. For CC(C)N1CCOC[C@H]1c1nc(-c2ccncc2)c[nH]1, the “Percent Effect” value was 8.176%. With Cc1cc(C2CCCN(C(=O)COc3ccccc3F)C2)n[nH]1 (centres undefined) the “Percent Effect” value was -9.054%. For CCN(CC)CC1CN(Cc2nccs2)Cc2nccn2C1.O=C(O)C(F)(F)F.O=C(O)C(F)(F)F (centres undefined), the “Percent Effect” value was -6.3%. In the case of CSCCC(O)C(=O)N1CCCN(Cc2ccc(F)cc2)CC1 (centres undefined), the “Percent Effect” value is reported as 20.52%. With Cc1ccc(S(=O)(=O)N2CCN(CCC(N)=O)CC2)s1 the “Percent Effect” value was 97.05%. With Cc1cnn(C2CCCN(C(=O)Cc3c(C)nn(C)c3C)C2)c1 (centres undefined) the “Percent Effect” value was 112.6%. With O=C(NCCc1ccncc1)C1CCN(Cc2ccco2)CC1 the “Percent Effect” value was 7.688%. With CN(c1ccc(F)cc1)S(=O)(=O)c1cc2c(c(C(=O)O)c1)OCCO2 the “Percent Effect” value was -14.55%. For COCCN(Cc1coc(-c2ccc(OC)cc2)n1)C1CC1, the “Percent Effect” value was 2.104%. For CC(C)CNC(=O)[C@H]1CCS(=O)(=O)[C@@H]2CN(Cc3cccc(Cl)c3)C[C@H]12.O=C(O)C(F)(F)F, the “Percent Effect” value was 11.74%. With CC(C)NC(=O)c1ccc2c(c1)C(c1nc[nH]n1)CN2C (centres undefined) the “Percent Effect” value was -2.409%. With CC(C)NC(=O)CN(C)CC(=O)/N=c1/cc[nH]n1C(C)C1CC1 (centres undefined) the “Percent Effect” value was -11.27%. For CN(C)C(=O)c1cccc(NC(=O)N2CCCC(C(F)(F)F)C2)c1 (centres undefined), the “Percent Effect” value was 13.97%. CC(C)CS(=O)(=O)N1C[C@H]2C[C@H](C(=O)NCc3ccccc3)[C@@H](C1)O2 was tested, and the “Percent Effect” value was 6.255%. Cc1c[nH]nc1C1CN(Cc2cnn(-c3ccccc3C(=O)O)c2)C1 was tested, and the “Percent Effect” value was 143.7%. With CC(C)N1CCC2(C=C(C(=O)N(C)C)c3ccccc32)CC1.O=C(O)C(F)(F)F the “Percent Effect” value was -1.303%. In the case of Cc1n[nH]/c(=N\C(=O)c2c3c(nc4onc(C)c24)CCC3)s1, the “Percent Effect” value is reported as 84.01%. For CS(=O)(=O)c1cccc(C(N)c2ccc(F)c(F)c2)c1.Cl (centres undefined), the “Percent Effect” value was -2.394%. c1ccc(Oc2ncccc2CNCc2ccccn2)cc1 was tested, and the “Percent Effect” value was 6.646%. With CCN(CC)Cc1ccc(CNC(=O)C(C)(C)n2cc(Br)cn2)cc1 the “Percent Effect” value was 25.74%. O=C(NCCO)Nc1c(F)cccc1Oc1ccccc1 was tested, and the “Percent Effect” value was 2.837%. In the case of O=C(Cc1cccc(Cl)c1)N[C@@H]1CCNC[C@H]1O, the “Percent Effect” value is reported as 4.451%. With Cc1csc(CN2CC(CO)Oc3ccccc32)n1 (centres undefined) the “Percent Effect” value was -31.8%. Cc1nn(C)c(C)c1OCC(=O)N1CCCC1 was tested, and the “Percent Effect” value was -17.38%. In the case of C[C@@H](CO)NC(=O)c1ccc2nc(NS(C)(=O)=O)sc2c1, the “Percent Effect” value is reported as 93.82%. CCN1CCCC(c2c(-c3ccccc3)ncn2Cc2csc(N)n2)C1 (centres undefined) was tested, and the “Percent Effect” value was 4.265%. With CNc1nc(CNC(=O)Nc2cccc(-c3nnco3)c2)cs1 the “Percent Effect” value was -5.762%. In the case of Cc1noc(C(C)N2CCN(Cc3cccc(C#N)c3)CC2)n1 (centres undefined), the “Percent Effect” value is reported as 7.153%. For O=C(C1CC(F)(F)C1)N1C[C@@H]2CN(Cc3ccoc3)CCO[C@@H]2C1, the “Percent Effect” value was 97.76%. With CC(C)Oc1cccc(C(O)CNC(=O)CCc2ccncc2)c1 (centres undefined) the “Percent Effect” value was -6.251%. COCC(=O)N1C[C@@H]2COC[C@]2(COC)C1 was tested, and the “Percent Effect” value was -5.007%. With Cc1cccc(CN2CCCC3(CCN(CC4CCCO4)CC3)C2)n1.O=C(O)C(F)(F)F.O=C(O)C(F)(F)F (centres undefined) the “Percent Effect” value was 92.13%. OCC(O)CSCc1cn(-c2ccc(Cl)cc2)nn1 (centres undefined) was tested, and the “Percent Effect” value was -1.714%. CS(=O)(=O)N[C@@H]1CCN(Cc2nccs2)[C@H]1Cc1ccncc1.O=C(O)C(F)(F)F.O=C(O)C(F)(F)F was tested, and the “Percent Effect” value was -21.66%. With Cn1nccc1C(=O)N1CCC(n2cc(-c3ccsc3)nn2)CC1 the “Percent Effect” value was -17.39%. For O=C(Nc1cc(C(F)(F)F)c[nH]c1=O)N1CCSCC1, the “Percent Effect” value was 108.7%. With CC(C)OCc1nn(C)c2c1CCN(CC1CC1)C2.O=C(O)C(F)(F)F the “Percent Effect” value was 103.7%. O=C(O)C(F)(F)F.O=S(=O)(Cc1ccccc1)N1CCCn2cnc(CN3CCCC3)c2C1 was tested, and the “Percent Effect” value was -19.91%. With COc1ncccc1C(=O)N1CCCC(n2ccnc2C)C1 (centres undefined) the “Percent Effect” value was 125.3%. For CCC(C)C(=O)NCc1ccc(-n2cncn2)nc1 (centres undefined), the “Percent Effect” value was -5.498%. For CC(C)Cc1noc(CN2CCN(CCOc3ccc(Cl)cc3)CC2)n1, the “Percent Effect” value was -9.815%. For COc1ccc(CC(=O)N2CCc3nc(C(=O)N(C)C)sc3CC2)cc1, the “Percent Effect” value was -11.26%.

Reference: ChEMBL document CHEMBL3988442, “University of Dundee, Small-Polar-MMV Screening Library” (2021)
